The list is not random: actives were taken first. Their share in the collection is about 2.3%.
A549 viability = counter-screen for Nrf2 inhibitors: cytotoxicity in A549 cells; AID 504648; A549 ARE-Fluc cells, CellTiter-Fluor viability, 18-24 h; Potency, µM (series often up to 46 µM), usual class: inhibitors; 0.16% of 390,000 active
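Cytotoxicity counterscreen: CellTiter-Fluor fluorescence was measured in A549 ARE_Fluc cells after 18-24 h of compound exposure in a concentration series. The subsequent BugLite luminescent read reports ARE-luciferase activity.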
IL2 activator = activators of IL-2 | IL-2 activation reporter assay, cell-based qHTS; stimulated with anti-CD3/CD4/CD28 beads; in transgenic mouse T cells | activation, % (series mostly up to about 46 µM) | 0.065% of 360,000 active | AID 652025; in the data active means activation above about 50%; inconclusive means mostly about 30% to 49%
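Readout is EGFP and DsRed signal by fluorescent plate cytometry after 18 h at 37 degrees C. Transgenic mouse T cells (750/well) received compound for 60 min before bead stimulation (anti-CD3, anti-CD4, anti-CD28); memory T cells served as non-tolerant control.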
Nrf2 inh = blocks Nrf2 signaling | A549 ARE-Fluc reporter, luciferase luminescence, 18-24 h | 2.1% of 360,000 active | AID 504444 | Potency, µM (titrated, usually from 46 µM), most hits filed as inhibitors; further: nearly all actives have a fitted effect of over 60% in size
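A549 ARE_Fluc cells, 5000/well, 5% FBS OPTI-MEM; compounds in dose-response, 18-24 h at 37 °C/5% CO2; CellTiter-Fluor viability read (Ex 405/Em 525), then BugLite luciferase luminescence = Nrf2 activity.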
Nrf2 ARE act = activators of Nrf2 (ARE) signaling | 0.31% of 410,000 active | Potency, µM (highest dose often 46.1 µM), usual class: activators | AREc32 ARE-luciferase reporter (MCF7-derived line), luminescence, 24 h; further: nearly all actives have a fitted effect of over 65% in size
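Quantitative high-throughput format: AREc32 reporter cells, 1000 per well, received compound by pin transfer and were incubated 24 hr at 37 deg C, 5% CO2, before Steady-Glo luminescence detection.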
Large screens that a line does not name were inactive. Unless noted, the call rests on the fitted dose curve; in most records, active means well fitted curve in the direction sought with a large enough effect; inconclusive means small, poorly fitted or top-dose-only effect, or another doubt; inactive means no such curve, though single readings can be large; an effect the other way counts as inactive or inconclusive.

CCN1CCN(CC(O)COc2ccc3c(c2)CCC3)CC1 (configuration not stated)	none
O=C(CSc1nc(-c2ccccc2)[nH]c1-c1ccc(F)cc1)NC1CCCC1	Nrf2 inh inconclusive (no result: IL2 activator)
Cc1nc2nc(-c3ccco3)[nH]n2c(=O)c1C	Nrf2 ARE act 11.2µM (no result: Nrf2 inh)
CC(=O)Nc1ccc(-c2csc(Nc3ccc(Cl)cn3)n2)cc1	Nrf2 inh 15µM
COc1ccc(/C=C/C(=O)Nc2cccc(S(=O)(=O)N3CCOCC3)c2)cc1OC	Nrf2 inh inconclusive
COc1ccccc1C(=O)COC(=O)c1cccs1	Nrf2 inh inconclusive, Nrf2 ARE act 8.9µM
COc1ccc(OC)c(C2SCCN2S(=O)(=O)c2cccc(C(F)(F)F)c2)c1 (configuration not stated)	Nrf2 inh 21µM
COc1ccc(CN2CCN(C(=O)c3ccc(S(=O)(=O)N4CCCCCC4)cc3)CC2)cc1	Nrf2 inh inconclusive
O=C(CSc1ccc2c(c1)OCCO2)Nc1ccc2c(c1)OCO2	Nrf2 inh inconclusive
Cn1cc(/C=C/c2cc[n+](C)cc2)c2cc(Cl)ccc21	A549 viability inconclusive, IL2 activator 103.7, Nrf2 inh 10.3µM
CN(c1ccccc1)S(=O)(=O)c1cccc(NC(=O)c2ccncc2)c1	Nrf2 inh inconclusive
CC12CCC=CC1C(c1ccc3ccccc3c1Br)N(Cc1ccccc1)C2=O (configuration not stated)	Nrf2 inh inconclusive (no result: IL2 activator, Nrf2 ARE act)
Cc1nc(N2CCN(C(=O)c3ccco3)CC2)c2oc3ccccc3c2n1	Nrf2 inh 21µM
Cc1ccc(NC(=O)Cn2c(=O)oc3cc(S(=O)(=O)NCc4ccccc4)ccc32)cc1	none (no result: IL2 activator)
C[C@@](Cc1ccccc1)(C(=O)O)N1C(=O)c2ccc(C(=O)O)cc2C1=O	none (no result: IL2 activator, Nrf2 ARE act)
COc1ccccc1-n1nc(-c2ccccc2)c2cnc3c(F)cc(F)cc3c21	none (no result: IL2 activator)
Cc1ccc(Cn2c(=O)c3cccnc3n(CC(=O)Nc3cccc(C(F)(F)F)c3)c2=O)cc1	Nrf2 inh 5.8µM
O=C(NCc1ccccc1Cl)c1cc(-c2ccccc2)n[nH]1	Nrf2 inh inconclusive (no result: IL2 activator)
N#Cc1ccc(CN2CCN(C(=O)c3ccc(S(=O)(=O)N4CCCCCC4)cc3)CC2)cc1	Nrf2 inh 16µM
CCS(=O)(=O)Nc1ccc(C2=NN(C(=O)c3ccccc3)C(c3cccs3)C2)cc1 (configuration not stated)	Nrf2 inh inconclusive
Cc1ccc(-c2csc(N/N=C/c3ccco3)n2)cc1	Nrf2 ARE act inconclusive
COc1ccc(-c2noc(CCC(=O)O)n2)cc1	none
CCc1ccc(S(=O)(=O)c2nnn3c2nc(Nc2ccc(F)cc2)c2cc(Cl)ccc23)cc1	Nrf2 inh 9.2µM (no result: IL2 activator)
CCC(C)(C)c1ccc(OCCCC[n+]2ccccc2)c(C(C)(C)CC)c1	A549 viability inconclusive, Nrf2 inh 23µM
CC(C)NC(=O)C1CCN(C(=O)c2cc3sccc3n2Cc2ccc(F)cc2)CC1	A549 viability inconclusive, Nrf2 inh 15µM
CN(c1cccc(NC(=O)CN(c2ccc(F)cc2)S(C)(=O)=O)c1)S(C)(=O)=O	none
COc1ccc(CCNC(=O)CNS(=O)(=O)c2ccc(F)c(Cl)c2)cc1OC	none
O=C(CN1C(=O)c2cccnc2Oc2ccc(Cl)cc21)NCCCN1CCCCC1	none (no result: IL2 activator)
Nc1ccc(C(=O)OCc2nc3ccccc3s2)cc1	Nrf2 inh inconclusive
Cc1cccc(C)c1N1CCN(C(c2cc3ccccc3o2)c2nnnn2C(C)(C)C)CC1 (configuration not stated)	none (no result: A549 viability, Nrf2 inh)
N#Cc1nc(Nc2ccc3ccccc3c2)nc(NC2CCCC2)n1	none (no result: IL2 activator, Nrf2 ARE act)
CC(C)=CCC/C(C)=C/CNC(=O)C[C@H]1C[C@H](C(=O)N2CCOCC2)[C@@]2(C)c3[nH]c4cc(CCC(=O)N(C)C)ccc4c3CCN2C1=O	Nrf2 inh 14.6µM
O=C(NCc1nnc(-c2nc3ccccc3[nH]2)o1)C1CCCCC1	none (no result: IL2 activator, Nrf2 ARE act)
Nc1c(C(=O)NCCN2CCOCC2)c2nc3ccccc3nc2n1CCc1ccccc1	Nrf2 inh 15µM
COc1ccc2oc3cc(C)[n+]([O-])c(-c4ccc(C)cc4)c3c2c1	A549 viability inconclusive, Nrf2 inh 26µM
O=C(Cc1ccccc1)N1CCN(c2ccc([N+](=O)[O-])cc2)CC1	Nrf2 inh 25.9µM
COc1ccc(-c2cc(C(F)(F)F)n3nc(C(=O)NCC45CC6CC(CC(C6)C4)C5)cc3n2)cc1	Nrf2 inh 15µM (no result: IL2 activator)
CS(=O)(=O)c1ccc(Cl)c(NC(=O)CCl)c1	Nrf2 inh 21µM, Nrf2 ARE act inconclusive
C/C(=N\NC(=O)c1ccc(Cl)c(Cl)c1)c1ccc(Br)s1	Nrf2 inh 7.3µM

Bioassay records from PubChem.
